Measurements reported in PubChem BioAssay (Tox21).
Several values for one entry are separate records, joined by “and”; a condition that tells them apart may be missing. Identical values can stand only once. Results filed as inconclusive are left out. A call without a number means that no potency is given here. A number with no mark means an inactive call. Activity calls are given as the source filed them. Calls follow the shape of the dose curve; as a rule, active = well fitted cell-killing curve with a large enough effect in the repeat runs; inconclusive = weak or mixed curves, or effect the other way; inactive = flat fitted curve, though single readings scatter.

What was measured:
[1] = cAMP Responsive Elements (CRE) small molecule antagonists, cell-based qHTS assay: qHTS cell viability counter screen (AID 2060913); also: nearly all actives have a fitted effect of over 40% in size
Outline: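 HEK293T CRE-bla, 2,000 cells/well, 18 h preincubation; cpd in DMSO + NKH477 0.25 uM final, 3 h 37 C/5% CO2; LiveBLAzer 2 h RT, then CellTiter-Glo 30 min RT, luminescence.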

[2] = cAMP Responsive Elements (CRE) small molecule agonists, cell-based qHTS assay: qHTS cell viability counter screen (AID 2060914);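 also: viability read after 3 h of compound exposure; nearly all actives have a fitted effect of over 50% in size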
Outline: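 Cells are seeded and incubated 18 h, treated with compounds in DMSO for 3 h, read for the bla reporter, then given CellTiter-Glo; luminescence is measured after 30 min at room temperature.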
Potency is read from the fitted curve at half-maximal effect.

| Structure (SMILES) | Potency [1] | Potency [2] | viability change, negative = cytotoxic [1] | activity change, negative = cytotoxicity [2] |
| --- | --- | --- | --- | --- |
| CC(C)CCOCCC(C)C | inactive | inactive | – | – |
| CCCCCCCCCCCCCCCCCCOCC(O)CO (configuration not stated) | inactive | inactive | – | – |
| COc1cc(CCC(C)=O)ccc1O | inactive | inactive | – | – |
| CCN(CC)c1ccc2c(C)cc(=O)oc2c1 | inactive | inactive | – | – |
| C=CCCC(=O)O | inactive | inactive | – | – |
| Cl[Si](Cl)(c1ccccc1)c1ccccc1 | inactive | inactive | – | – |
| Nc1ccc2c(S(=O)(=O)O)cccc2c1S(=O)(=O)O | inactive | inactive | – | – |
| CC(C=O)Cc1ccc(C(C)(C)C)cc1 (configuration not stated) | inactive | inactive | – | – |
| CCCCCCCCCCCCCCC | inactive | inactive | – | – |
| CC(C)=CCC1C(=O)N(c2ccccc2)N(c2ccccc2)C1=O | inactive | inactive | – | – |
| CO/N=C(/C(=O)N[C@@H]1C(=O)N2C(C(=O)O)=C(Cn3nnc(C)n3)CS[C@H]12)c1csc(N)n1 | inactive | inactive | – | – |
| CC(C)(Oc1ccc(CCNC(=O)c2ccc(Cl)cc2)cc1)C(=O)O | inactive | inactive | – | – |
| O=C(O)/C=C/c1ccccc1 | inactive | inactive | – | – |
| COC(=O)N[C@H](C(=O)N[C@@H](Cc1ccccc1)[C@@H](O)CN(Cc1ccc(-c2ccccn2)cc1)NC(=O)[C@@H](NC(=O)OC)C(C)(C)C)C(C)(C)C | inactive | inactive | – | – |
| CCN1CCC[C@H]1CNC(=O)c1c(O)c(Cl)cc(Cl)c1OC | inactive | inactive | – | – |
| CC(=O)NO | inactive | inactive | – | – |
| CCCCCCCCCCCCCC[N+](C)(C)C | 52.7 µM (active) and 48.5 µM (active) | 52.7 µM (active) | – | – |
| C=C(C)C1CC=C(C)C(=O)C1 (configuration not stated) | inactive | inactive | – | – |
| CC(C)(c1ccccc1)c1ccc(Nc2ccc(C(C)(C)c3ccccc3)cc2)cc1 | inactive | inactive | – | – |

| Structure (SMILES) | Potency [1] | Potency [2] | viability change, negative = cytotoxic [1] | activity change, negative = cytotoxicity [2] |
| --- | --- | --- | --- | --- |
| CSc1cnccn1 | inactive | inactive | – | – |
| Cc1cc(C)c(C(=O)O)c(C)c1 | inactive | inactive | – | – |
| CCCN(CCC)C(=O)SCC | inactive | inactive | – | – |
| CCC(CO)(CO)[N+](=O)[O-] | inactive | inactive | – | – |
| COC(=O)CCCCCCCCC(=O)OC | inactive | inactive | – | – |
| CN(C)CCc1c[nH]c2ccc(CS(=O)(=O)N3CCCC3)cc12 | inactive | inactive | – | – |
| Cc1cc(O)c(Cl)cc1C | inactive | inactive | – | – |
| CCCCCC(N)=O | inactive | inactive | – | – |
| O=[N+]([O-])c1ccc(CO)cc1 | inactive | inactive | – | – |
| CC1(C)CC(N=C=O)CC(C)(CN=C=O)C1 (configuration not stated) | inactive | inactive | – | – |
| CCC(=O)O[C@]1(C(=O)COC)[C@@H](C)C[C@H]2[C@@H]3CCC4=CC(=O)C=C[C@]4(C)C3(F)[C@@H](O)C[C@@]21C (some centres not stated) | inactive | inactive | – | – |
| CC1(C)[C@H](C(=O)O)N2C(=O)C[C@H]2S1(=O)=O | inactive | inactive | – | – |
| CC(C)(C)N | inactive | inactive | – | – |
| O=C1OC(=O)c2ccc3c4c(ccc1c24)C(=O)OC3=O | inactive | inactive | – | – |
| CC(=O)Nc1cc(S(=O)(=O)O)cc2cc(S(=O)(=O)O)c(N=Nc3ccccc3)c(O)c12 | inactive | inactive | – | – |
| CCCCCCCCCCCCCCCCN(C)C | – | – | -5.89% [at 8.39 µM] | -12.8% [at 8.39 µM] |
| CC(C(=O)O)c1cccc(C(=O)c2ccccc2)c1 (configuration not stated) | inactive | inactive | – | – |
| Cc1ccccc1CCO | inactive | inactive | – | – |
| CCCOC(=O)c1ccc(N)cc1 | inactive | inactive | – | – |

| Structure (SMILES) | Potency [1] | Potency [2] | viability change, negative = cytotoxic [1] | activity change, negative = cytotoxicity [2] |
| --- | --- | --- | --- | --- |
| CCCCC(CC)COC(=O)c1ccc(C(=O)OCC(CC)CCCC)cc1 (configuration not stated) | inactive | inactive | – | – |
| CN(C)c1nc(N(C)C)nc(N(C)C)n1 | inactive | inactive | – | – |
| Brc1nc2ccccc2s1 | inactive | inactive | – | – |
| CCCC(O)C(O)CO (configuration not stated) | inactive | inactive | – | – |
| C=C(C)C(=O)OCCCCCCOC(=O)C(=C)C | inactive | inactive | – | – |
| Cc1cc(C(C)(C)C)c(O)c(C(C)(C)C)c1 | inactive | inactive | – | – |
| O=C1c2ccccc2C(=O)c2cc(O)ccc21 | inactive | inactive | – | – |
| C1OCOCO1 | inactive | inactive | – | – |
| c1ccc(SCCSc2ccccc2)cc1 | inactive | inactive | – | – |
| OC(CCN1CCCCC1)(c1ccccc1)c1ccccc1 | inactive | inactive | – | – |
| CCOCCOCCO | inactive | inactive | – | – |
| Cc1ccccc1C(=O)Nc1ccc(C(=O)N2CCCC(O)c3cc(Cl)ccc32)c(C)c1 (configuration not stated) | inactive | inactive | – | – |
| ONc1ccccc1 | inactive | inactive | – | – |
| COc1ccc2cc([C@H](C)C(=O)O)ccc2c1 | inactive | inactive | – | – |
| OC[C@H]1O[C@H](O[C@]2(CCl)O[C@H](CCl)[C@@H](O)[C@@H]2O)[C@H](O)[C@@H](O)[C@H]1Cl | inactive | inactive | – | – |
| OC[C@@H](O)[C@@H](O)CO | inactive | inactive | – | – |
| Nc1nc2ccccc2[nH]1 | inactive | inactive | – | – |
| O=S(=O)(O)c1ccc2c(N=Nc3ccc(S(=O)(=O)O)c4ccccc34)c(O)c(S(=O)(=O)O)cc2c1 | – | – | 7.11% [at 8.39 µM] | 0.372% [at 8.39 µM] |
